Most compounds without a hit are left out; they make up all but 5.2% or so of the library.
CR mimetic SO: caloric restriction mimetics inhibiting age-related superoxide in yeast | hit rate 0.18% among 330,000 | AID 2690 | S. cerevisiae aged cells, superoxide DHE fluorescence; active compounds read low | superoxide response (% of plate mean), % at 10 µM;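 active means superoxide response under a set limit, about three screen SD below normal, cut at about 65% in these data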;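 further: yeast aged for seven days with compound at 30 °C before DHE staining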
ALR inh: inhibitors of human sulfhydryl oxidase ALR | purified ALR, DTT oxidation, H2O2 HRP-luminol luminescence | inhibition, % (concentration not given with the values) | P55789 | AID 485317 | hit rate 3.8% among 290,000;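 active means mean replicate inhibition above about 79%, with every replicate also reaching it, limit read from the data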
APOBEC3G inh: inhibitors of human APOBEC3G DNA deaminase; recombinant A3G, ssDNA deamination FAM/TAMRA fluorescence; inhibition, % at 20 µM; hit rate 0.28% among 330,000;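 active means inhibition of at least 40% at 20 µM, with no more than 30% in the related APOBEC3A deaminase screen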
Target sequence (Q9HC16 whole entry, looked up): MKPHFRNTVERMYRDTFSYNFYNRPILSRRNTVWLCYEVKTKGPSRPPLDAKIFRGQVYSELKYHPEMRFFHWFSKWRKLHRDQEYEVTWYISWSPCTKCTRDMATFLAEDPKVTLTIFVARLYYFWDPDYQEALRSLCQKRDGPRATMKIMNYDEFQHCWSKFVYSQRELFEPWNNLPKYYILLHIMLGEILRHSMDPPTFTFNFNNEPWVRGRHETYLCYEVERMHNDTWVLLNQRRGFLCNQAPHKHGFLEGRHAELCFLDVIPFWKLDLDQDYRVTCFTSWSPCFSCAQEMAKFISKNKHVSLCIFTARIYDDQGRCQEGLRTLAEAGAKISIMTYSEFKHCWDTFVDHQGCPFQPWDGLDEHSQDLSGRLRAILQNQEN
A3A deaminase: human APOBEC3A DNA deaminase inhibition. P31941. hit rate 0.41% among 330,000. inhibition, % at 20 µM. recombinant A3A, FAM/TAMRA ssDNA deamination fluorescence;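 active means at least 40% inhibition at 20 µM here, with at most 30% in a related deaminase screen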
Target sequence (P31941 whole entry, looked up): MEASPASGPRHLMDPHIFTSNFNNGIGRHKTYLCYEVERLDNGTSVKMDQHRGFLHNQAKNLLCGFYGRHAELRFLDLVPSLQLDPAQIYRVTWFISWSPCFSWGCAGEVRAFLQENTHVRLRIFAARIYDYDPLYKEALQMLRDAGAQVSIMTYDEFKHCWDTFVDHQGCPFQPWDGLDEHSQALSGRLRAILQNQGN
M18AAP inhibitor: blocks P. falciparum M18 aspartyl aminopeptidase; recombinant PfM18AAP, H-Glu-NHMec fluorogenic cleavage; inhibition, % at 7.35 µM; hit rate 1.2% among 290,000;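 active means inhibition above the campaign mean inhibition over all tested compounds plus 3 SD, cut at about 28% in these data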
NRP1-CendR mod: NRP-1/CendR interaction modulation | FAM-RPARPAR peptide binding to NRP-1, fluorescence polarization | inhibition, % at 25 µM | hit rate 0.85% among 360,000 | AID 602438;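 active means inhibition or corrected inhibition above about 18%, plus a signal ratio from 0.5 to 1.5, limit read from the data, passing the limit was not always enough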
Superoxide pick: confirmation of caloric restriction mimetics inhibiting yeast age-related superoxide | hit rate 1% among 850 | shares compounds with CR mimetic SO | superoxide response (% of plate), % at 10 µM | S. cerevisiae aging, superoxide DHE fluorescence; active compounds read low | AID 434994;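 active means superoxide signal below 65% of the plate average of sample wells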;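 further: cells aged with compound for 7 days at 30 degrees C before staining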
DHE counter: counter-screen for compounds affecting DHE oxidation and fluorescence in yeast; shares compounds with CR mimetic SO; S. cerevisiae BY4741, flow cytometry; active compounds read low; fluorescence response, % at 10 µM; 850 tested, under 10 active; AID 435000;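 active means fluorescence response below 15%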;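 further: lower means stronger quenching of DHE signal or ROS scavenging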
Each line names hits and unclear results; the compound was inactive in the other large screens (follow-up assays come after a bar, where shown).

COc1cc2c(O)cc(C(=O)O)c(-c3cc(OC)c(OC)c(OC)c3)c2cc1OC	none (no result: CR mimetic SO, ALR inh, APOBEC3G inh, A3A deaminase, M18AAP inhibitor)
CCn1c2ccccc2c2cc(N)ccc21	none | Superoxide pick inactive | DHE counter inactive
O=C1OCCC1Sc1nnc(-c2cccnc2)n1-c1ccccc1F (stereo not given)	none
Cc1ccc(C)c(NC(=O)CCN2CCN(C)CC2)c1	none
CCCN(CCC)c1nc2ccccc2nc1C(C#N)C(=O)OC(C)COC (stereo not given)	none (no result: NRP1-CendR mod)
NCCC(=O)NCCc1cnc[nH]1	none (no result: M18AAP inhibitor)
COc1ccc(CNS(=O)(=O)c2ccc3oc(C(=O)O)c(C)c3c2)cc1	CR mimetic SO 63 (no result: ALR inh) | Superoxide pick inactive | DHE counter inactive
Cc1cccc(NC(=S)NNC(=O)c2ccccc2Br)c1	ALR inh inconclusive
O=C(CN1CCN(c2ccccn2)CC1)Nc1ccccc1	none | Superoxide pick inactive | DHE counter inactive
Cc1sc2ncn(CC(=O)N3CCCC(C)C3)c(=O)c2c1S(=O)(=O)N1CCCCC1 (stereo not given)	none
CC(C)(C)n1nc(-c2ccc(Cl)cc2)c2c(N)ncnc21	CR mimetic SO 50 | Superoxide pick 56 | DHE counter inactive
NC1CCCCC1N=Cc1c(O)n(CCc2ccc(F)cc2)c(=O)[nH]c1=O (stereo not given)	none (no result: CR mimetic SO, ALR inh, APOBEC3G inh, A3A deaminase)
CC1(C)S[C@@H]2[C@H](NC(=O)COc3ccccc3)C(=O)N2C1C(=O)OCc1cc2ccccc2n1S(=O)(=O)c1ccccc1 (stereo not given in full)	none (no result: APOBEC3G inh, A3A deaminase, NRP1-CendR mod)
Cc1nnsc1C(=O)NNS(=O)(=O)c1cc(C(F)(F)F)cc(C(F)(F)F)c1	CR mimetic SO 59 | Superoxide pick inactive | DHE counter inactive
CN(C)S(=O)(=O)c1ccc(Cl)c(NC(=O)CN2CCN(c3ccccn3)CC2)c1	none (no result: CR mimetic SO, ALR inh) | Superoxide pick inactive | DHE counter inactive
CN(CCC#N)C(=O)CSc1nnc(-c2ccco2)n1N	none
CCn1cc(/C=C(\NC(=O)c2cc(OC)c(OC)c(OC)c2)C(=O)NCCCN2CCOCC2)c2ccccc21	none
O=C(Nc1ccccc1)/C(=C/c1cccnc1)NC(=O)c1ccco1	CR mimetic SO 62 | Superoxide pick inactive | DHE counter inactive
CSc1ncc(Cl)c(C(=O)Nc2ccc(S(=O)(=O)N3CCOCC3)cc2)n1	none
Cc1cccc2c(Cl)cc(=O)[nH]c12	none (no result: CR mimetic SO, ALR inh, NRP1-CendR mod)
O=C(CN1CCN(c2ccccc2F)CC1)c1ccc2cc[nH]c2c1	CR mimetic SO 62.7 (no result: ALR inh) | Superoxide pick inactive | DHE counter inactive
CC1CC(C)CN(CCCNC(=O)Cc2c(C(=O)O)[nH]c3ccccc23)C1 (stereo not given)	none
CCn1c(SCC(=O)Nc2cc(C)on2)nnc1-c1ccc(S(=O)(=O)N2CCCC2)cc1	none
O=C1N[C@@H](Cc2ccccc2)COC(=O)[C@H](Cc2ccc(F)cc2)C/C=C\C[C@H]1CC(=O)N(CCO)Cc1ccccc1	none (no result: M18AAP inhibitor)
COC(=O)C(C(=O)OC)c1ncc(C(F)(F)F)cc1Cl	none
O=C(NN=C1CCCCCC1)c1cn(-c2ccccc2)nc1-c1ccccc1	CR mimetic SO 64 | Superoxide pick inactive | DHE counter inactive
O=C(N/N=C1\CCCc2c1[nH]c1ccc(Cl)cc21)c1ccncc1	none (no result: M18AAP inhibitor)
Cc1ccc(C(=O)Nc2cccc(NC(=O)c3ccc(C)c([N+](=O)[O-])c3)n2)cc1[N+](=O)[O-]	CR mimetic SO 61 (no result: ALR inh) | Superoxide pick inactive | DHE counter inactive
O=C(CN1CCN(c2ccccn2)CC1)Nc1ccc(F)c(F)c1	none | Superoxide pick inactive | DHE counter inactive
CC(C)(C)c1ccc(S(=O)(=O)Nc2ccc(Cc3ccncc3)cc2)cc1	none
CCOc1ccc(NC(=O)CN2C(=O)CSc3ccc(S(=O)(=O)N4CCCC4)cc32)cc1	none
CC(C)Nc1ncnc2c1cnn2-c1ccccc1	none (no result: ALR inh) | Superoxide pick inactive | DHE counter inactive
CCCCCCCCSc1nnc(-c2ccc(OC)cc2)o1	none (no result: ALR inh) | Superoxide pick inactive | DHE counter inactive
O=C1CCCN1S(=O)(=O)c1ccccc1	none | Superoxide pick inactive | DHE counter inactive
COc1ccc(-c2cc3ccc(OCC(N)=O)cc3oc2=O)cc1OC	none
Cn1c(=O)oc2cc(S(=O)(=O)CCC(=O)N3CCN(c4ccccc4)CC3)ccc21	none
COc1ccc(S(=O)(=O)n2oc(=O)cc2-c2ccccc2)cc1OC	none
C=CCn1c(SCC(=O)Nc2cc(C)ccc2OC)nnc1-c1ccco1	none (no result: ALR inh) | Superoxide pick inactive | DHE counter inactive
CCn1c(SCC(=O)NCCc2ccccc2)nnc1C(C)C	none
CC(C)(C)c1ccc(/C=C/C(=O)c2ccc(NC3=NCCCS3)cc2)cc1	CR mimetic SO 46 | Superoxide pick inactive | DHE counter inactive
CCOP(=O)(OCC)/C(=C/N1CCCCC1)NC(=O)c1ccccc1	none
N#CC(C#N)=C1CCc2ccccc2N1	none (no result: ALR inh)
Cn1c(=O)c2c(nc(Sc3n[nH]c(N)n3)n2Cc2ccccc2Cl)n(C)c1=O	none
Cc1cc(C(F)(F)F)c2c(C)nn(-c3ccccc3)c2n1	none (no result: M18AAP inhibitor)
CCc1nnc(NC(=O)c2ccc(S(=O)(=O)N3CCCC(C)C3)cc2)o1 (stereo not given)	CR mimetic SO 64.2 | Superoxide pick inactive | DHE counter inactive
C/C(=N\N=C(/N)SC1CC(=O)N(c2ccc(Cl)c(Cl)c2)C1=O)c1cccs1 (stereo not given)	none (no result: ALR inh)
CN(C)c1ccc(CNC(=O)CN(C)S(=O)(=O)c2cccc3cccnc23)cc1	none
COC(=O)c1ccc(NC(=O)CN2CCN(c3ccccn3)CC2)cc1	none | Superoxide pick inactive | DHE counter inactive
COCCN(CCOC)S(=O)(=O)c1ccc(C(=O)Nc2nnc(C3CC3)o2)cc1	none
C=CCn1c(SCC(=O)Nc2cc(C)c(Cl)cc2OC)nnc1-c1ccco1	none | Superoxide pick inactive | DHE counter inactive
C[C@@H]1CCCCO[C@H](CN(C)C(=O)Nc2cccc3ccccc23)[C@@H](C)CN([C@H](C)CO)C(=O)c2cc(NC(=O)c3ccccc3)ccc2O1	none (no result: CR mimetic SO, ALR inh, APOBEC3G inh, A3A deaminase, M18AAP inhibitor)
COCc1nnc(NC(=O)c2ccc(S(=O)(=O)N3CCCC3)cc2)o1	none | Superoxide pick inactive | DHE counter inactive
O=C(O)CNS(=O)(=O)c1ccc(-c2ccccc2)cc1	none (no result: CR mimetic SO, ALR inh, APOBEC3G inh, A3A deaminase, NRP1-CendR mod)
CC1(C)C(=O)CC[C@@]2(C)[C@H]1CC[C@@]1(C)CC3=C(CC[C@@H]12)[C@@]1(C)CCC(=O)C(C)(C)[C@@H]1CC3	CR mimetic SO 64 (no result: ALR inh, M18AAP inhibitor, NRP1-CendR mod) | Superoxide pick inactive | DHE counter inactive
Cc1cc(NC(=O)CSc2nnc(-c3ccc(S(=O)(=O)N4CCCC4)cc3)n2C)no1	CR mimetic SO 51 | Superoxide pick inactive | DHE counter inactive
NC(=O)NC(=O)CC1S/C(=N/N=C/c2ccccc2)NC1=O (stereo not given)	none
CCCS(=O)(=O)NC(=O)C1(C)CCN(C(=O)c2cc(C)on2)C1 (stereo not given)	none (no result: CR mimetic SO, ALR inh, APOBEC3G inh, A3A deaminase, M18AAP inhibitor)

High-throughput results: PubChem, several laboratories
